Results on 40 molecules are retold here after PubChem BioAssay (Tox21).

Activity calls are given as the source filed them. The call rests on the fitted dose curve; in most records, active means well fitted curve in the direction sought with a large enough effect in the repeat runs; inconclusive means weak or mixed curves; inactive means flat fitted curve, though single readings scatter.
On the % scale 0 is the no-effect control and ±100 the full control effect.

A short description of the test: qHTS assay to test for compound auto fluorescence at 590 nm (red) in HEK293 cells (AID 720679). Particulars: red autofluorescence 540/590 nm; series mostly up to 91.3 µM. The text has this: National Center for Advancing Translational Sciences [NCATS]
NIH Chemical Genomics Center [NCGC]
U.S. Environmental Protection Agency [EPA]
National Institutes of Environmental Health Sciences [NIEHS]
National Toxicology Program [NTP]
U.S. Food and Drug Administration [FDA]
Compound auto fluorescence often interferes with screening of the compound library against various biological targets and signaling pathways. Some of these compounds may have fluorophoric properties. Such properties may interfere with the assay outputs resulting in false positives and/or negatives. To decrease such complications and ensure the compound activities are relevant in terms of biological response, the Tox21 10K compound library was screened for auto fluorescence.
From the fluorophores used as reporter signals in our screening assays, the auto fluorescence equivalencies of compounds against three fluorophores have been evaluated: Triamterene, Fluorescein and Rose Bengal sodium for blue, green and red fluorescence, respectively. The fluorescence intensities were measured using Excitation/Emission wavelengths at 405/460nm, 485/535nm and 540/590nm for blue, green and red labels, respectively. This assay includes the red fluorescence data.
Tox21 Assay Protocol Summary:
2,000 HEK293 cells in 5 uL of culture medium containing 10% dialyzed FBS per well were dispensed into black wall/clear bottom 1536-well plates using a Multidrop Combi Dispenser (Thermo Scientific). The assay plates were incubated for 4-5 hr at 37C to allow cell attachment to the well bottom, followed by the transfer of 23 nL compound or DMSO vehicle by a pintool work station (Kalypsys, San Diego, CA). After the assay plates were incubated overnight at 37C and 5% CO2, fluorescence intensities in the assay plates were measured by an Envision (PerkinElmer, Shelton, CT) plate reader using three labels for measuring blue, green and red fluorescence at […] 460, 535 and 590nm respectively.
For orientation: qHTS replaces the single test concentration by a dilution series.
Consider `CC[C@H]1CC[C@H](NCc2cc3c(cc2OC)[C@H]2C[C@H]2C(=O)N3C)[C@H](c2ccccc2)N1`, for which the molecule was called inactive.

As to `CC(C)(C)C1CCCCC1=O` (stereo not given), the molecule was classed as inactive.

Regarding `Cc1cc(S(=O)(=O)O)c(N)cc1Cl`, the molecule was called inactive.

Consider `CC1=NN(c2cc(Cl)c(S(=O)(=O)O)cc2Cl)C(=O)C1N=Nc1ccc(S(=O)(=O)O)cc1` (stereo not given), for which the molecule was called inactive.

Consider `O=Cc1ccc(F)c(Br)c1`, for which the result was inactive.

With `CCCC1CCC(=O)O1` (stereo not given), the outcome was inactive.

On to `C[C@]12CCC(=O)C=C1CC[C@@H]1[C@@H]2CC[C@@]2(C)[C@H]1CC[C@]2(O)C(=O)CO`, for which the result was inactive.

Turning to `Cc1ccc(C=O)s1`, the outcome was inactive.

As to `Nc1ccc(Oc2ccc(N)c(N)c2)cc1`, the molecule was classed as inactive.

In the case of `CC(C)(CO)[C@@H](O)C(=O)NCCC(=O)O`, the outcome was inactive.

As to `CCCNC(C)C(=O)Nc1c(C)csc1C(=O)OC` (stereo not given), the fluorescence, % of fluorescent control is -0.0511% [at 18.6 µM] (inactive).

As to `CC(C)CCCCCCc1ccc(OCCOCCO)cc1`, the call was inactive.

On to `c1ccc(CN(CC2=NCCN2)c2ccccc2)cc1`, for which the molecule was called inactive.

For the molecule `O=C(O)CN(CCN(CC(=O)O)CC(=O)O)CCN(CC(=O)O)CC(=O)O`, the outcome was inactive.

With `CCN(CC)C(=O)N(CC)CC`, the molecule was called inactive.

As for `Cc1ccc([N+](=O)[O-])c(N)c1`, the result was inactive.

Regarding `CC(=O)OC(C)OC(C)=O`, the call was inactive.

As for `CCN(CC)CCOc1ccc(Cc2ccccc2)cc1`, the outcome was inactive.

With `CC(C)=CCC[C@](C)(O)[C@@H]1CC=C(C)CC1`, the outcome was inactive.

For the molecule `CC1=C2[C@H](/C=C(\C)C(=O)O)CC[C@@H](C)[C@H]2CC1`, the molecule was classed as inactive.

With `Nc1ccc2ccccc2c1S(=O)(=O)O`, the molecule was classed as inactive.

On to `COc1ccccc1OCC(O)COC(N)=O` (stereo not given), for which the fluorescence, % of fluorescent control was 0.0645% [at 18.6 µM] (inactive).

As for `CC1=C(CC(=O)O)c2cc(F)ccc2/C1=C\c1ccc(S(C)(=O)=O)cc1`, the molecule was classed as inactive.

In the case of `CCCCNc1cc(C(=O)O)cc(S(N)(=O)=O)c1Oc1ccccc1`, the fluorescence, % of fluorescent control was -0.225% [at 18.6 µM] (inactive).

As to `COc1nc(C)nc(NC(=O)NS(=O)(=O)c2ccccc2OCCCl)n1`, the call was inactive.

Consider `CCCCCCC`, for which the molecule was classed as inactive.

For `Cc1nnc(SCC2=C(C(=O)O)N3C(=O)[C@@H](NC(=O)Cn4cnnn4)[C@H]3SC2)s1`, the call was inactive.

On to `Cc1cc2c(s1)Nc1ccccc1N=C2N1CCN(C)CC1`, for which the call was inactive.

Take `CCCCCCCCCC/C=C/C#N`: the call was inactive.

As for `CC(C)NCC(O)COc1ccc(CCOCC2CC2)cc1` (stereo not given), the molecule was called inactive.

For `CC1(C)S[C@@H]2[C@H](NC(=O)C(C(=O)O)c3ccccc3)C(=O)N2[C@H]1C(=O)O` (stereo not given in full), the outcome was inactive.

Regarding `OCCN(CCO)CCN(CCO)CCO`, the molecule was classed as inactive.

In the case of `CCOC(=O)[C@H](CCc1ccccc1)N[C@@H](C)C(=O)N1Cc2cc(OC)c(OC)cc2C[C@H]1C(=O)O`, the call was inactive.

Regarding `C=C(C)C(=O)OCCOP(=O)(O)O`, the outcome was inactive.

Take `O=C(O)c1cccc(Cl)c1Cl`: the molecule was called inactive.

Regarding `CC(=O)N(CC(O)CN(C(C)=O)c1c(I)c(C(=O)NCC(O)CO)c(I)c(C(=O)NCC(O)CO)c1I)c1c(I)c(C(=O)NCC(O)CO)c(I)c(C(=O)NCC(O)CO)c1I` (stereo not given), the fluorescence, % of fluorescent control was -0.003% [at 18.6 µM] (inactive).

With `CCOc1ccc(NC(N)=O)cc1`, the molecule was called inactive.

On to `CCOc1ccc2nc(N)sc2c1`, for which the call was inactive.

On to `CN1C(=O)CC(c2ccccc2)C1=O` (stereo not given), for which the molecule was called inactive.

Consider `O=CCCc1ccccc1`, for which the call was inactive.
